# According to PubChem BioAssay (NCI):
# The panel holds about 83,000 compounds, 20% with a hit somewhere; the sample as a whole holds those more often.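 Percent growth is the endpoint: 0 to 100 indicates growth inhibition (40 means 60% inhibition), 0 means no net growth, and negative values indicate cell death.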 Values without a mark were called inactive. Active and inactive are the calls of the source. The calls were made as follows: active = growth percent below 10; inactive = the rest.
# Assays:
# Assay in all cases: NCI-60 one-dose screen, 48 h (100 = growth as untreated, 0 = no growth, -100 = all killed)
# Details in all cases: 10 µM unless noted
# SK-MEL-2 melanoma = system: SK-MEL-2 melanoma
# EKVX NSCLC = system: EKVX NSCLC
# SN12C renal = system: SN12C renal
# UO-31 renal = system: UO-31 renal
# TK-10 renal = system: TK-10 renal
# ACHN renal = system: ACHN renal
# CAKI-1 renal = system: CAKI-1 renal
# A498 renal = system: A498 renal
# CCRF-CEM leukemia = system: CCRF-CEM leukemia
# MOLT-4 leukemia = system: MOLT-4 leukemia
# SR leukemia = system: SR leukemia
# RPMI-8226 leukemia = system: RPMI-8226 leukemia
# OVCAR-8 ovarian = system: OVCAR-8 ovarian
# OVCAR-5 ovarian = system: OVCAR-5 ovarian
# OVCAR-4 ovarian = system: OVCAR-4 ovarian
# SK-OV-3 ovarian = system: SK-OV-3 ovarian
# IGROV1 ovarian = system: IGROV1 ovarian
# OVCAR-3 ovarian = system: OVCAR-3 ovarian
# HS 578T breast = system: HS 578T breast
# NCI/ADR-RES ovarian = system: NCI/ADR-RES ovarian
Compound,growth (SK-MEL-2 melanoma),growth (EKVX NSCLC),growth (SN12C renal),growth (UO-31 renal),growth (TK-10 renal),growth (ACHN renal),growth (CAKI-1 renal),growth (A498 renal),growth (CCRF-CEM leukemia),growth (MOLT-4 leukemia),growth (SR leukemia),growth (RPMI-8226 leukemia),growth (OVCAR-8 ovarian),growth (OVCAR-5 ovarian),growth (OVCAR-4 ovarian),growth (SK-OV-3 ovarian),growth (IGROV1 ovarian),growth (OVCAR-3 ovarian),growth (HS 578T breast),growth (NCI/ADR-RES ovarian)
Cc1nn(-c2ccccc2)c(N)c1N=C1NC(=O)/C(=C/c2ccc(Br)cc2)S1,104%,87.7%,73.8%,72.1%,106%,88.5%,68%,67%,72.1%,80.8%,36.8%,42.3%,98.8%,72.7%,95.6%,84.8%,99.6%,72%,93.6%,–
COC(=O)c1c2c(n3ccccc13)C(=O)c1ccccc1C2=O,75.3%,70.9%,53.2%,35%,80.7%,38.6%,56%,67.1%,59.1%,35.5%,38.7%,68.3%,45%,116%,77.3%,94.8%,57.5%,55.7%,73.7%,65.4%
CCN(CC)CCCN1C(=O)c2c(c(C)c3c(oc4ccc(OC)cc43)c2C)C1=O,108%,105%,100%,64.5%,110%,42.8%,92.6%,99.1%,93.9%,96.4%,102%,99.3%,93.3%,114%,117%,109%,94.6%,108%,99.2%,–
COc1ccc2[nH]cc(-c3nc(-c4c[nH]c5c(Cl)nccc45)cs3)c2c1,59.3%,62.8%,56.5%,32.4%,49.6%,16.1%,61.6%,-15.3% (active),24.7%,41.1%,18.1%,43.5%,28.9%,99.9%,68.6%,46.9%,54.7%,75.9%,38.7%,–
N#CC1=C(N)Oc2ccc3ccccc3c2C1c1ccc([N+](=O)[O-])cc1 (stereo not given),93.9%,65.8%,90.4%,51.1%,156%,76.8%,52.8%,84.8%,63.7%,68.6%,77.3%,83%,85.7%,108%,69.3%,83.4%,50.6%,79.4%,90.2%,94.6%
CC1CCN(C(=O)CCCl)c2ccccc21 (stereo not given),109%,144%,99.7%,75.8%,95.7%,117%,119%,95.8%,104%,118%,113%,114%,96.6%,129%,103%,112%,96.9%,115%,87.5%,–
COc1ccc2c(c1)CCc1[nH]nc(-c3cc(OC)c(OC)c(OC)c3)c1-2,31.1%,33.7%,31.9%,13.8%,50.1%,25.4%,26%,-9.65% (active),0.932% (active),9.32% (active),-26.2% (active),22.3%,7.98% (active),56%,45.3%,-7.59% (active),25.5%,1.01% (active),23%,0.961% (active)
CC1(C)CC[C@]23CC[C@]4(C)[C@H](CC[C@@H]5[C@@]6(C)C/C(=C/c7ccncc7)C(=O)C(C)(C)[C@@H]6CC[C@]54C)[C@H]2[C@H]1OC3,80.9%,92.3%,76.7%,57.1%,97%,91%,66.4%,-3.63% (active),44.3%,50.4%,56.5%,50%,75.1%,89.8%,92.2%,94.7%,80.5%,84.4%,84.9%,–
OCCNCCNC(Cc1ccc(Cl)cc1)c1ccccc1 (stereo not given),86.6%,88.5%,92%,64.5%,80.8%,95.9%,84.3%,90.1%,85.4%,86.4%,88.5%,81.3%,101%,63.6%,95.6%,81%,87.3%,94.5%,91.5%,92.2%
CCOC(=O)c1c(C)nc2c(c1N)CC(=O)N2Cc1ccc(OC)cc1,51.2%,47.7%,41.1%,33.8%,0.0562% (active),28.4%,76.4%,63.5%,117%,90.3%,56.2%,67.1%,13.6%,80.4%,7.06% (active),8.96% (active),46.4%,16.4%,29.4%,–
O=C(/C=C/C12c3ccccc3C(c3ccccc31)C1C(=O)NC(=O)C12)c1ccc(Br)cc1 (stereo not given),52.2%,60.2%,46.2%,41.4%,61.2%,66.2%,56.4%,60.2%,-3.91% (active),3.02% (active),14.4%,-10.7% (active),19.6%,59.6%,63.9%,72.5%,48%,13%,45.2%,–
CO[C@H]1CC(=O)n2c3ccccc3c3c4c(c5c6ccccc6n1c5c32)C(=O)NC4=O,70.5%,71.8%,65.6%,71.3%,37.3%,68.1%,58.1%,56.2%,78.3%,74.9%,20.8%,88%,37.1%,120%,24.6%,68.1%,37.3%,56.1%,27.6%,–
COc1ccc(C(=O)N2c3ccccc3Sc3ccccc32)c(C(F)(F)F)c1,47%,45.6%,40.1%,39.8%,57.4%,32.5%,31.8%,8.71% (active),22.4%,15.1%,16.3%,14.2%,14.9%,44.6%,47.1%,34.4%,37.9%,-1.95% (active),24.3%,2.91% (active)
O=C(Cc1ccc(NC(=O)c2cccc(Cl)c2)cc1)NCc1ccccc1,46.8%,72.8%,58.1%,59.9%,64.3%,65%,52%,42.2%,22.7%,39.7%,11.3%,65.8%,67.1%,73.2%,82.8%,57.6%,49.4%,16.7%,32.9%,–
Oc1c(CN2CCC(N3CCCCC3)CC2)cc(Cc2cc(CN3CCC(N4CCCCC4)CC3)c(O)c3ncccc23)c2cccnc12,41.4%,26%,34.2%,12.4%,33.5%,13.8%,25.5%,77.7%,6.54% (active),6.56% (active),12.1%,25.4%,30.1%,42.1%,20.7%,20.5%,22.9%,11.1%,52.8%,–
CCOC(=O)c1ccccc1-c1c2ccc(=[N+](C)C)cc-2oc2cc(N(C)C)ccc12,4.77% (active),34.5%,7.33% (active),52.1%,32%,6.36% (active),-26.9% (active),0.621% (active),30.3%,31.5%,21.9%,13.8%,2.69% (active),4.53% (active),17.9%,-2.61% (active),18.4%,11.1%,26.1%,102%
